Source: PubChem BioAssay
This is a sample that favours compounds with a hit; in the whole collection about 6.5% have one here.
LASV entry inh – inhibitors of Lassa virus binding or cell entry. Lassa virus pseudotype entry inhibition, cell reporter. Potency, µM (highest dose often 37.9 µM), inactives show at the top dose activity change, negative = inhibition, usual class: inhibitors. 300,000 tested, 1.2% active; calls by dose curve; tested in HEK293 cells; also: potency is read from the fitted curve at half-maximal effect; nearly all actives have a fitted effect of over 50% in size
HCMV inh – blocks human cytomegalovirus replication. HFF cells, HCMV-luciferase reporter, 72 h; hits give low values. activity change, negative = inhibition, % at 57.5 µM. 410,000 tested, 4.5% active. AID 1259415; in the data active = activity change below about -60%; inconclusive = no clear call, values can overlap the other calls; inactive = above about -39%
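After 16 h attachment at 37C, HFF cells received test compound and HCMV-luciferase (1 PFU/cell); reporter luminescence read 72 h later, data normalized against buffer-only and known inhibitor Salinomycin.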
FMDV antiviral – foot and mouth disease virus antiviral activity | AID 1159524 | FMDV antiviral cell-based qHTS | 410,000 tested, 1.2% active | Potency, µM (highest dose often 57.9 µM), without a hit: at the highest dose activity change, negative = inhibition, most hits filed as inhibitors; calls by dose curve; tested in HEK293T cells; also: read-out not given here; potency is read from the fitted curve at half-maximal effect; nearly all actives have a fitted effect of over 45% in size
Vaccinia Venus – vaccinia inhibition (Venus reporter); 330,000 tested, 0.46% active; Vaccinia virus Venus reporter expression, fluorescence; Potency, µM (top dose mostly 36.5 µM), inactives show top-dose activity change, negative = inhibition, usual class: inhibitors; calls by dose curve; tested in A549 cells; also: potency is read from the fitted curve at half-maximal effect; nearly all actives have a fitted effect of over 30% in size
VACV mCherry inh – inhibitors of vaccinia virus infection (mCherry reporter signal) | Vaccinia virus mCherry reporter infection, fluorescence | Potency, µM (titrated, usually from 36.5 µM), for inactives: top-dose activity change, negative = inhibition, usual class: inhibitors | 310,000 tested, 0.63% active | AID 720579; calls by dose curve; tested in A549 cells; also: potency is read from the fitted curve at half-maximal effect; nearly all actives have a fitted effect of over 35% in size
Marburg entry inh – blocks Marburg virus binding to or entry into cells | Potency, µM (titrated, usually from 37.8 µM), without a hit: top-dose activity change, negative = inhibition, actives largely listed as inhibitors | AID 540276 | Marburg virus pseudotyped entry inhibition, cell reporter | 300,000 tested, 1.8% active; calls by dose curve; tested in HEK293 cells; also: potency is read from the fitted curve at half-maximal effect
* marks the source's active call; other numbers are inactive results; i = inactive; ? = inconclusive; / = no result shown; [ ] = remark or other dose. % is scaled to controls: 0 for no effect and ±100 for the full control effect.

SMILES	LASV entry inh	HCMV inh	FMDV antiviral	Vaccinia Venus	VACV mCherry inh	Marburg entry inh
CCN(CC)C(=O)[C@H]1C[C@H](CC(=O)NCc2cccc(C(F)(F)F)c2)C(=O)N2CCc3c([nH]c4cc(-c5ccco5)ccc34)[C@]12C	/	/	?	11.2µM*	11.2µM*	/
O=C(N[C@H](Cc1ccccc1)C(O)c1nc2ccccc2[nH]1)c1cccc2ccccc12 (some centres undefined)	/	-11.9	/	/	/	/
COc1ccc(-c2cc(C(=O)NCCc3ccc(OC)c(OC)c3)c3c(-c4ccc(F)cc4)[nH]nc3n2)cc1	?	-10.9	-8.7%	-8.3%	-7.2%	/
Cc1ccccc1Cn1nnc2c(=O)[nH]c(C3CCCN(C(=O)c4ccc(C(C)(C)C)cc4)C3)nc21 (centres undefined)	-14.9%[46.1 µM]	8.7	?	-9.8%	-15.1%	-1.8%[46.1 µM]
CC(C)CC(=O)/C(=C\c1ccc(Cl)cc1Cl)n1cncn1	0.581µM*	/	7.94µM*	12.6µM*	?	?
O=C(CCl)NCc1cc(-c2ccc(Cl)cc2)no1	?	-112.8*	?	?	10µM*	?
CCSc1nnc(NC(=O)C(C(F)(F)F)C(F)(F)F)s1	-10.3%	-1.6	-13.0%	/	/	-10.6%
COCc1c(C(=O)N2CCC(c3ccccc3)CC2)cnn1-c1nccc(-c2cc(C)sc2C)n1	/	/	29.6%	?	14.1µM*	/
CCN1CCN(Cc2c(O)ccc3oc(C)c(C(=O)Nc4ccc(OC)c(Cl)c4)c23)CC1	?	-17.7	-27.2%	1.9%	-9.1%	?
COc1ccc(C(C)=O)cc1CSc1nnc(C)s1	5.2%	5.0	5.8%	-6.4%	i	0.3%
COc1ccc([C@H]2NC(=O)C[C@@H]2C(=O)N2CCOCC2)cc1	/	-11.3	/	/	/	/
CN(NC(=O)NN(C)C(=O)c1ccccc1)C(=O)c1ccccc1	-3.1%	-21.9	-7.2%	-6.1%	i	?
O=C(Nc1nc2ccccc2[nH]1)c1ccc(Cl)cc1	2.51µM*	2.6	-71.2%	-23.7%	-31.5%	?
CCCN1C(=O)CC[C@@H](S(=O)(=O)c2ccccc2)[C@@H]1c1ccc(OC)cc1	/	-10.7	/	/	/	/
Cc1ccc(/C=C2/SC(=S)N(CCCC(=O)Nc3ccc(O)cc3)C2=O)cc1	?	-100.3*	7.4%	?	?	?
CCOC(=O)[C@]12Cc3cc(OC)ccc3[C@H]1N(C)C(=O)c1cc(OC)ccc12	/	-106.0*	11.2µM*	-24.6%	?	/
COc1cc(/C=C/c2ccc3cccc(OC)c3n2)c(OC(C)=O)c([N+](=O)[O-])c1	?	-83.8*	?	/	/	?
COCCn1c(SCC(=O)NC2CCCC2)nc2ccccc2c1=O	3.7%	-99.7*	-13.1%	-10.1%	-9.0%	11.2%
CCCN(CCC)S(=O)(=O)c1ccc(C(=O)N2CCn3c4c(c5cc(C)ccc53)CCCC42)cc1 (centres undefined)	6.7%[46.1 µM]	-16.0	-10.5%	-4.7%	1.5%	-22.3%[46.1 µM]
Cc1cccc(N/C(N)=N/c2nc3c(c(=O)[nH]2)CCCC3)c1	4.0%	8.4	4.1%	/	/	-45.3%
Clc1ccc(-c2nnc(CSc3nnc(-c4cccs4)n3Cc3ccccc3)o2)cc1	?	-88.1*	?	/	/	?
CC1CC(C)(O)CC(C(O)CC2CC(=O)NC(=O)C2)C1=O (centres undefined)	0.398µM*	-74.8*	?	35.5µM*	?	0.1µM*
CCCC(=O)Oc1ccccc1C1SCc2cc(C)c(C)cc2CS1	?	-60.3*	-17.6%	-14.5%	-1.1%	?
COc1ccccc1-c1nnc2sc(-c3ccc(N(C)C)cc3)nn12	?	-92.9*	-2.1%	?	?	?
O=C1Nc2ccc(Br)cc2/C1=C/C(=O)c1ccccc1	?	?	?	-21.7%	-15.0%	?
SMILES	LASV entry inh	HCMV inh	FMDV antiviral	Vaccinia Venus	VACV mCherry inh	Marburg entry inh
CCc1ccccc1NC(=O)Cn1nc2c3cc(F)ccc3n(Cc3cccc(C)c3)cc-2c1=O	-9.5%[46.1 µM]	7.4	-12.4%	-6.8%	-2.1%	/
Cc1cc(C)c(C(=O)CSc2nnc(C)s2)c(C)c1	5.9%[46.1 µM]	-61.5*	3.8%	-1.6%	-5.8%	3.6%[46.1 µM]
Cc1cc(S(=O)(=O)NCC(c2ccc3c(c2)OCO3)N2CCOCC2)ccc1F (centres undefined)	/	-63.7*	6.1%	/	/	/
C[C@@](N)(C(=O)O)[C@@H]1C[C@@H]1C(=O)O	/	/	39.8µM*	-3.2%	i	/
Cc1cccc(NC(=O)c2nc[nH]c2C(=O)Nc2cc(Br)ccc2F)c1	/	-88.4*	-16.8%	?	-17.5%	/
CCOc1ccc(N2CC(c3nc4ccccc4n3CCOc3ccccc3)CC2=O)cc1 (centres undefined)	5.3%[46.1 µM]	7.8	-12.8%	-5.8%	-0.9%	?
CCCCN(CCCC)CCNC(=O)c1cc(=O)[nH]c2ccc(S(=O)(=O)N3CCCCCC3)cc12	14.2%[46.1 µM]	?	-13.1%	-7.2%	-9.0%	/
Clc1ccc(Cn2c3c(c4ccccc42)CCc2cc4ccccc4nc2-3)cc1	/	/	/	-9.3%	-3.0%	/
CCCOc1ccc(C2C(=O)N(C3CCCCC3)CC(=O)N2CCc2ccccc2)cc1OC (centres undefined)	-4.5%[46.1 µM]	0.5	-31.2%	-14.9%	10.5%	/
Cc1ccc2c(c1)cc(C(=O)NCc1ccc(F)cc1)n2C	2µM*	?	-9.3%	5.3%	6.3%	?
COc1cc2c(=O)c(S(=O)(=O)c3ccc(F)cc3)cn(Cc3ccc(Cl)cc3)c2cc1OC	-20.8%[46.1 µM]	11.2	-18.7%	-23.3%	i	-0.2%[46.1 µM]
COc1cccc(/C=C/C(=O)OCC(=O)c2ccc(S(=O)(=O)N3CCCCC3)cc2)c1OC	/	-23.6	-18.7%	/	/	/
CCOC(=O)c1cc(C)n(CC2CCC(C(=O)Nc3ccc(Cl)cc3)CC2)c1C (centres undefined)	-22.3%[46.1 µM]	-79.5*	?	-21.6%[7.34 µM]	-22.8%[7.34 µM]	/
Cc1nc(N2CCN(C(=O)c3cccs3)CC2)c2c3c(sc2n1)CCCC3	?	-20.6	25.1µM*	?	?	-2.8%[46.1 µM]
